Assay outcomes as filed in PubChem BioAssay.
A selection: hits, their analogues and other compounds. The true share with any hit is near 19%.
IL-1B inflam inh – inhibitors of inflammasome signaling (IL-1 beta secretion). activity change, % at 57.5 µM. 360,000 compounds, 4.7% hits. THP-1 LPS/ATP IL-1B secretion, AlphaLISA, 16 h; active compounds read low; in the data active = activity change below about -50%; inconclusive = mostly about -30% to -49%; note: % is set by controls: 0 for no effect and ±100 for the full control effect
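Secreted IL-1B measured by AlphaLISA bead assay after 16 h compound exposure of THP-1 cells; compounds (final up to 57.5 uM) added 1 h before LPS (250 ng/mL) and ATP (1.25 mM) stimulation; lower signal means less secretion.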
TDP1 cell noCPT – qHTS for Inhibitors of human tyrosyl-DNA phosphodiesterase 1 (TDP1): qHTS in cells in absence of CPT; DT40 Tdp1-/- hTDP1 cells, no CPT, ATP luminescence, 48 h; Potency, µM (top dose mostly 46.2 µM), inactives show top-dose activity change, negative = growth inhibition, usual class: inhibitors; 420,000 compounds, 15% hits; note: potency is the fitted concentration of half-maximal effect; % is set by controls: 0 for no effect and ±100 for the full control effect; nearly all actives have a fitted effect of over 55% in size
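Readout: luminescence from CellTiter-Glo after 30 min in the dark at RT. Cells: DT40 Tdp1-/- with stable hTDP1, 400/well. Exposure: compounds alone, ≥48 hr, 37 °C.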
SW480 rerep – DNA re-replication induction in SW480 cells; SW480 DNA re-replication, Hoechst DNA content imaging, 48 h; Potency, µM (highest dose often 46.1 µM), for the others: at the top dose re-replication activation, usual class: activators; 340,000 compounds, 1.8% hits; note: potency is the fitted concentration of half-maximal effect; % of control where 0% means no effect; nearly all actives have a fitted effect of over 55% in size
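Per well, 250 cells were exposed to pinned compound for 48 hr. Nuclear DNA was visualised with Hoechst (40 min, 37 C) and total object intensity recorded by fluorescence scanning.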
BCR signal inh – blocks chronic active B-cell receptor signaling; ABC-DLBCL IkBa-CBG/CBR reporter, luminescence ratio, 4 h; Potency, µM (highest dose often 46.1 µM), for inactives: at the highest dose activity change, negative = inhibition, actives largely listed as inhibitors; 340,000 compounds, 0.05% hits; AID 493014; active = well fitted inhibition curve with a large enough effect in the signal ratio, with a control signal flat, not every such curve was filed as active; inconclusive = small, poorly fitted or top-dose-only effect, or effect the other way, or a change in a side signal; the % refers to the signal ratio;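 note: potency is the fitted concentration of half-maximal effect; plate controls were basal doxycycline-induced cells for no effect and cells given 10 µM MG132 for full effect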
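Concentration-response series (up to 46 uM) were applied to TMD8 dual-reporter cells for 4 h at 37C with doxycycline. Green/red ratio, after filter-overlap correction, defined %Activity; red signal alone was normalised to basal cells and zero luminescence.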
TDP1 cell CPT – growth inhibition of DT40 Tdp1-/-;hTDP1 cells with camptothecin (screen for TDP1 inhibitors); chicken DT40 Tdp1-/-;hTDP1 cells + 20 nM CPT, ATP luminescence, 48 h; AID 686979; 420,000 compounds, 12% hits; Potency, µM (titrated, usually from 46.2 µM), for the others: at the top dose activity change, negative = growth inhibition, usual class: inhibitors; note: potency is the fitted concentration of half-maximal effect; % is set by controls: 0 for no effect and ±100 for the full control effect; nearly all actives have a fitted effect of over 55% in size
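Cell growth measured by CellTiter-Glo luminescence after a minimum 48 h, 37 C compound exposure with 20 nM CPT in Tdp1-knockout DT40 cells stably expressing hTDP1, seeded 400/well; qHTS titration format.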
MCF10A rereplic – DNA re-replication induction in MCF 10a cells | AID 624296 | 350,000 compounds, 2.9% hits | MCF 10A DNA re-replication, Hoechst nuclear intensity, 48 h | Potency, µM (doses to about 46.1 µM), without a hit: top-dose activity, positive = re-replication, usual class: activators; note: potency is the fitted concentration of half-maximal effect; % of control where 0% means no effect; nearly all actives have a fitted effect of over 50% in size
Starred values were filed as active, the others as inactive; i = inactive; ? = inconclusive; . = no result shown; [ ] = dose if it differs, or a comment. Unless noted, calls come from the whole dose curve; as a rule, active = well fitted curve in the direction sought with a large enough effect; inconclusive = small, poorly fitted or top-dose-only effect, or another doubt; inactive = no such curve, though single readings can be large; an effect the other way counts as inactive or inconclusive.

SMILES	IL-1B inflam inh	TDP1 cell noCPT	SW480 rerep	BCR signal inh	TDP1 cell CPT	MCF10A rereplic
CCCNC(=O)c1sc2c(c1C(=O)Nc1ccccn1)CCCC2	-8	18µM*	0%	12%	26µM*	?
O=c1oc(-c2ccccc2F)nc2c1cnn2-c1ccccc1	12	23µM*	1%	-11%	?	18%
Cc1nc(-c2cccc(NC(=O)c3ccc(-n4cccn4)cc3)c2)cs1	-51*	10µM*	5%	?	15µM*	20%
Cc1c(C(=O)Nc2cc(S(=O)(=O)N3CCOCC3)ccc2N2CCN(C)CC2)oc2ccccc12	28	18µM*	0%	0%	?	16%
Cc1oc(-c2cccc(NC(=O)c3ccccn3)c2)nc1CNC(=O)c1ccc(C(F)(F)F)cc1	.	-24%	.	.	0%[9.04 µM]	.
CCc1ccccc1NC(=O)CCc1c(C)nn(-c2ccc(N3CCOCC3)nn2)c1C	-7	4%	-1%	5%	-13%	-1%
CC(=O)Nc1cccc(C(=O)Nc2ccc(S(=O)(=O)N3CCCCC3)cc2)c1	13	15µM*	-1%	-2%	?	0%
C=CCOc1ccc(C2C(C#N)=C(N)N(N(C)C)C3=C2C(=O)CCC3)cc1 (centres undefined)	9	-19%	-3%	1%	-3%	-7%
CCOCCn1c(=O)c2c(nc3n2CCCN3Cc2ccccc2)n(C)c1=O	12	-20%	-4%	1%	28%	4%
Cc1ccc(C(C)(C)C)c(OCCOCCN2CCCC2)c1	-8	?	0%	-11%	15µM*	?
CCOc1ccc(NC(=O)c2cc3ccccc3cc2O)cc1	-18	?	-15%	?	?	16µM*
CC(=O)C1=CCC(c2cccs2)N(S(=O)(=O)c2ccc(C)cc2)C1 (centres undefined)	13	?	.	.	?	.
CC(C)CC(Nc1ncnc2scc(-c3ccccc3)c12)C(=O)O (centres undefined)	29	-25%	4%	0%	-7%	1%
CC(C)C1C(C#N)=C(N)Oc2n[nH]c(-c3ccccc3)c21 (centres undefined)	-12	?	-5%	?	-29%	1%
COc1cc(NC(=O)c2cc(-c3ccco3)on2)cc(OC)c1OC	-4	?	-5%	-1%	?	2%
O=C(CN1CCC(C(O)(c2ccccc2)c2ccccc2)CC1)Nc1ccccc1	-55*	16µM*	-3%	?	21µM*	-4%
N#Cc1cccc(S(=O)(=O)NCC(=O)NCc2ccc3c(c2)OCO3)c1	28	11%	-17%	?	-19%	7%
Cc1ccccc1NC(=O)Cn1nnc(C(=O)NCc2cccs2)c1N	.	6.5µM*	.	.	9.2µM*	.
Nc1nonc1-c1nc2ccccc2n1Cc1ccc(F)cc1Cl	?	21µM*	?	4%	21µM*	3%
CCN(CC)CCOC(=O)c1ccc(NC(=O)CCn2c(=O)oc3ccccc32)cc1	.	-19%	.	.	0%	.
OC[C@@H](O)[C@H](O)[C@H](O)[C@@H](O)CO	.	-1%	.	.	-13%	.
CC(C)(C)c1ccc(C(=O)Nc2ccc(NC(=O)c3ccco3)cc2)cc1	7	?	?	-1%	?	13µM*
NNC(=O)c1sccc1OCc1ccc(F)cc1	32	?	-8%	2%	7%	-9%
COc1ccc(OC)c(-c2csc(NC(=O)Cc3ccccc3F)n2)c1	-62*	?	?	10%	?	21µM*
Cc1cc(C)c2c(=O)c3c(oc2c1)C(=O)N(Cc1ccc(F)cc1)C3c1cccc(O)c1 (centres undefined)	.	12µM*	.	.	23µM*	.
SMILES	IL-1B inflam inh	TDP1 cell noCPT	SW480 rerep	BCR signal inh	TDP1 cell CPT	MCF10A rereplic
COC(=O)C[C@@H]1C=C[C@@H](NC(=O)NC2CCCC2)[C@@H](CO)O1	-5	0%	.	.	-21%	.
CCC1CCCCN1C(=O)CSc1nnc(-c2ccc(Cl)cc2)o1 (centres undefined)	20	16µM*	9%	?	21µM*	13%
CCOC(=O)C1(Cc2ccccc2C#N)CCCCC1=O (centres undefined)	16	?	-5%	.	1%	4%
COc1ccccc1C(=O)NCCC(=O)N1CCN(c2ccc(C(F)(F)F)cn2)CC1	-18	21µM*	?	12%	23µM*	-8%
CC(=O)Nc1nn(C)c2nc(C)cc(C)c12	8	5%	-5%	-2%	15%	-2%
Cc1ccc(C)c(Nc2cc(C)nc(-c3ccccc3O)n2)c1	0	5.8µM*	?	?	6.5µM*	?
COc1ccc(NC(=O)c2nnn(-c3ccc(C(C)C)cc3)c2C)c(OC)c1	.	?	.	.	0%	.
CCNC(=O)N(C)c1c(CC)nc2ccc(C(=O)N3CCN(C(=O)c4ccco4)CC3)cn12	10	-7%	.	.	-3%	.
C[C@H]1CN([C@@H](C)CO)C(=O)Cc2cc(NC(=O)CCC(F)(F)F)ccc2O[C@H]1CN(C)Cc1ccc(-c2ccccc2)cc1	-2	?	-5%	?	?	?
CCN(CC)C(=O)Cn1cc(/C=C(\C#N)C(=O)N2CCN(c3ccccc3)CC2)c2ccccc21	-7	?	0%	?	21µM*	?
CCOC(=O)CSc1nc(N)c(C#N)c(-c2ccc(OCC)cc2)c1C#N	12	-10%	-1%	0%	-14%	14%
COc1ccc(CN2CCC(n3nccc3NC(=O)c3cccc(F)c3)CC2)cc1O	0	-3%	15%	-3%	-24%	2%
COc1ccc(NC(=O)C(=O)NCC2CCCN2S(=O)(=O)c2cc(C)ccc2C)cc1 (centres undefined)	-3	2.6µM*	16µM*	-14%	4.1µM*	?
CN(C)c1ccc(C=c2c3ccccc3n3c2c2ccccc2[n+]3C)cc1	-66*	1.5µM*	13µM*	.	1.2µM*	?
